Source: the supplement of paper PMC3545927
The other results are listed elsewhere or left out. The hit rate among all sequences tested is not known here.

Target: furin, P09958
Assay: furin cleavage Z-score vs untreated control; higher = more cleavage, active = 3.5 or more, inactive = 1 or less, 8 variable residues between constant flanks
Summary of the method: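 Sequencing of released DNA, tagged with adapters by PCR, gave read counts used as abundance. That DNA was freed when purified furin cut N-terminally bead-bound 8-mer peptides fused to a cDNA oligonucleotide, in 0.01 ml reactions at 1:10 enzyme:substrate in 50 mM HEPES pH 7.5 with CaCl2 and NaCl, lasting 7.5, 15 or 30 min. The cleavage Z-score was the lowess-adjusted log count versus furin-free reactions, scaled by median absolute deviation.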

Sequence of furin, P09958 (P09958 whole entry): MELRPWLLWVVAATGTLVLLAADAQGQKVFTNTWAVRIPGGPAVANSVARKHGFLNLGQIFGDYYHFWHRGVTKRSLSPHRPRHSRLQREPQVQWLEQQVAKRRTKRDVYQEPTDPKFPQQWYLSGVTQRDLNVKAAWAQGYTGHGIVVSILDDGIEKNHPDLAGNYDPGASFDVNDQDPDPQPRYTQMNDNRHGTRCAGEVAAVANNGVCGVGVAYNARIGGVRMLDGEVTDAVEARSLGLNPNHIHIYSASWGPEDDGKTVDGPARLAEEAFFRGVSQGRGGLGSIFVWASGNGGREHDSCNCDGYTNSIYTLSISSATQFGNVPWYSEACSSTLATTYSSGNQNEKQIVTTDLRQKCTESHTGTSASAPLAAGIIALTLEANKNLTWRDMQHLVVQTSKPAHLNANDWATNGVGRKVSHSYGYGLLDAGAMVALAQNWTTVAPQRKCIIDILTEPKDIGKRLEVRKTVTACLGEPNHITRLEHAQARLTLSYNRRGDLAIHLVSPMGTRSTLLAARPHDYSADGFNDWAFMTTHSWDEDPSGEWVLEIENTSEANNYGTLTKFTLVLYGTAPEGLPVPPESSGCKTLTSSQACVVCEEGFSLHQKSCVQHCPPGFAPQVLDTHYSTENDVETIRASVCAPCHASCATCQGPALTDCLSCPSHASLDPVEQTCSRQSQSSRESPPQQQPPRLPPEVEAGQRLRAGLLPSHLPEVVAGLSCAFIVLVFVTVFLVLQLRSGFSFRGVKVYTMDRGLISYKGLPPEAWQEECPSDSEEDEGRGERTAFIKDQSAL

Row | Sequence | furin cleavage Z-score (7.5 min) | furin cleavage Z-score (15 min) | furin cleavage Z-score (30 min)
1 | CAMEECSRHLAGNASASA [HC1733] | 0.727 (inactive) | 0.671 (inactive) | 1.88
2 | CAALTGTYVYAGNASASA [HC632] | 1.19 | -0.31 (inactive) | -0.691 (inactive)
3 | CAKPDYEPPVAGNASASA [HC1312] | 0.808 (inactive) | -0.123 (inactive) | 0.46 (inactive)
4 | CAEVPCHYPSAGNASASA [HC2369] | 0.223 (inactive) | 1.34 | 1.34
5 | CAVVWCSMSYAGNASASA [HC2028] | 0.181 (inactive) | 0.241 (inactive) | 0.133 (inactive)
6 | CAVQYLYGVGAGNASASA [HC510] | -0.596 (inactive) | -1.07 (inactive) | -0.127 (inactive)
7 | CANEECSQHLAGNASASA [HC1681] | 0.726 (inactive) | 1.58 | -0.0685 (inactive)
8 | CATTPCSMSWAGNASASA [HC1886] | 0.125 (inactive) | 0.0823 (inactive) | 0.51 (inactive)
9 | CAAPVRRDRSAGNASASA [FS-977] | 6.44 (active) | 6.02 (active) | 5.28 (active)
10 | CAGSSRRRRSAGNASASA [FS-1334] | 9.7 (active) | 10.8 (active) | 6.42 (active)
11 | CAGSSRLDRSAGNASASA [FS-1208] | 1.21 | 1.38 | 0.97 (inactive)
12 | CAFSSREERSAGNASASA [FS-589] | -0.625 (inactive) | -0.927 (inactive) | -2.43 (inactive)
13 | CADLEDRDRSAGNASASA [HC487] | -0.326 (inactive) | -1.64 (inactive) | -1.38 (inactive)
14 | CASDFRRRRSAGNASASA [FS-868] | 9.07 (active) | 7.71 (active) | 7.52 (active)
15 | CAGSSREVRSAGNASASA [FS-29] | 2.81 | 4.54 (active) | 4.54 (active)
